# PubChem BioAssay AID504607 (Sanford-Burnham Center for Chemical Genomics, 2011)
# About 4,800 (77%) of roughly 6,200 compounds were called active. So high a share suggests a set chosen from earlier hits. Only a sample is shown. A number with no mark means an inactive call.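 How the source made its calls: active means mean inhibition at 8 µM reaching about 37%, which flags the compound as non-specific (limit read from the data); inactive means the rest.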
# Experiment: full-length luciferase signal inhibition, confirmation, counter-screen for Mdm2/MdmX interaction inhibitor project, cell-based, single concentration, SaOS-2 (AID 504607);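 further: p53-null SaOS-2 cells with luciferase driven by a doxycycline-inducible promoter; compound on cells about two nights before reading with doxycycline added after day one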
# Conditions: SaOS-2 full-length luciferase counterscreen, luminescence; at 8 µM; stronger effect = higher value
row,Structure (SMILES),inhibition
1,COc1ccc(NC(=O)c2cc(-c3cc(OC)c(OC)c(OC)c3)nc3ccccc23)c(OC)c1,58.2% (active)
2,CCN(CC)S(=O)(=O)c1ccc(NC(=O)c2cccnc2Cl)c(NC(=O)c2cccnc2Cl)c1,43.5% (active)
3,CCCc1nc2c(c(=O)c3ccccc3n2C)c(=O)n1C1CCCCCC1,63.9% (active)
4,Oc1c(Br)cccc1/C=N/Nc1c(F)c(F)c(F)c(F)c1F,56.7% (active)
5,CCOc1cc(/C=C/c2nc3ccccc3c(=O)[nH]2)cc(Br)c1OC,57.5% (active)
6,COc1ccccc1N(CC(=O)N/N=C(\C)c1ccccc1O)S(=O)(=O)c1ccc(C)cc1,37.3% (active)
7,CCc1nc(C)cn1S(=O)(=O)c1cc([N+](=O)[O-])ccc1Cl,103% (active)
8,CCc1ccc(N(CC)c2ncnc3nc[nH]c23)cc1,41.2% (active)
9,COc1ccc(C(CCN(Cc2ccc(OC)c(OC)c2)C(=O)CCl)c2ccccc2)cc1 (configuration not stated),58.4% (active)
10,O=C(Oc1c(-c2ccco2)oc2ccccc2c1=O)c1cccnc1,90.3% (active)
11,CCCCCCCCCCOC(=O)Cn1c(COc2ccc(C)cc2)[n+](C)c2ccccc21,59.5% (active)
12,CC(Nc1nc(N2CCCC2)nc2ccccc12)c1ccccc1 (configuration not stated),88.5% (active)
13,Cn1cc([N+](=O)[O-])c(C(=O)Nc2cnn(Cc3ccc(F)cc3)c2)n1,74.9% (active)
14,Cc1noc(C)c1-c1ccc2ncnc(NC(C)c3ccco3)c2c1 (configuration not stated),59.8% (active)
15,Oc1c(Cl)cc(Cl)c(Cl)c1Cc1c(O)c(Cl)cc(Cl)c1Cl,26.8%
16,COC(=O)C1=C(Nc2ccc(C)cc2)C=C(C)C(C(=O)OC)C1c1ccc(F)cc1 (configuration not stated),61.3% (active)
17,Cc1cccc(NS(=O)(=O)c2ccc(-c3cnc(C4CC4)o3)cc2)c1,63.9% (active)
18,CC(C)(C)Nc1nc(-c2ccccn2)nc2ccccc12,23.3%
19,CCCCCCCCn1c2c(c(=N)c3c1CCC3)CCCC2,22%

row,Structure (SMILES),inhibition
1,O=C1/C(=C\c2ccccc2Cl)SC(=S)N1CCC(=O)N1CCCc2ccccc21,43.1% (active)
2,Cc1ccc(OCC(O)CN2CCN(CC(O)COc3ccc(C)cc3Cl)CC2)c(Cl)c1 (configuration not stated),71.1% (active)
3,Cc1cc(C(=O)NC2CCCc3c2cnn3-c2cccc(C)c2C)c(C)o1 (configuration not stated),91% (active)
4,CN(C)CC(O)COc1ccc(C(C)(C)c2ccc(OCC(O)CN(C)C)cc2)cc1 (configuration not stated),56.8% (active)
5,O=C1N/C(=C/c2cccn2-c2ccccc2)C(=O)N1c1cccc(Cl)c1,126% (active)
6,Cc1ccc(C)c(N2CCN(C(=O)CCCCCn3c(=S)[nH]c4ccc(N5CCOCC5)cc4c3=O)CC2)c1,60.1% (active)
7,COc1ccccc1N1CCN(c2ncnc3sc(C)c(-c4ccccc4)c23)CC1,80.6% (active)
8,CC(=O)N1CCc2c(sc(NC(=O)CCS(=O)(=O)c3ccccc3)c2C#N)C1,57.3% (active)
9,COc1cccc(-c2nnc(NC(=O)c3ccc(S(=O)(=O)N(CC(C)C)CC(C)C)cc3)o2)c1,24.3%
10,CC[C@H]1CN2CCc3cc(OC)c(OC)cc3[C@@H]2C[C@@H]1C[C@H]1NCCc2cc(OC)c(OC)cc21,51.2% (active)
11,CC(C)(C)CC(C)(C)NCC(O)COCCOc1ccc(Br)cc1 (configuration not stated),62.6% (active)
12,Cc1cccc(Nc2nc3c(S(=O)(=O)c4ccccc4)nnn3c3ccccc23)c1C,94.3% (active)
13,Cc1nc2ccccc2nc1N/N=C/c1ccc(O)cc1O,46.2% (active)
14,Cc1cccc(-c2oc3ccc(-c4ccc5c(c4)OCO5)cc3c2C#Cc2cncn2C)c1,80.9% (active)
15,CCOc1ccc(-c2cc(C(=O)N/N=C/c3ccc(O)cc3)c3ccccc3n2)cc1,48.3% (active)
16,CCCC(O)(CCC)C(=O)NN(C(=O)CCl)c1cccc(C)c1,23.7%
17,N=c1n(CCc2ccccc2)c2ccccc2n1Cc1ccccc1F,69.7% (active)
18,O=C(CSc1nc(Nc2ccccc2)nc(N2CCOCC2)n1)Nc1cc(Cl)ccc1O,65.1% (active)
19,COc1ccc(C(C(=O)NC2CCCCC2)N(C(=O)CCl)c2ccccc2Cl)cc1 (configuration not stated),78.5% (active)

row,Structure (SMILES),inhibition
1,O=C(CN1C(=O)c2ccccc2S1(=O)=O)N1CCc2ccccc21,15.9%
2,O=C(CCCN1C(=O)/C(=C/c2cccs2)SC1=S)Nc1ccc(O)cc1,43% (active)
3,CC[n+]1cc(C)ccc1/C=C/c1ccc(N(C)C)cc1,37.8% (active)
4,COc1ccc(CNC(=O)C[C@H]2C[C@H](C(=O)N3CCOCC3)[C@@]3(CCC4CCCC4)c4[nH]c5ccc(Cl)cc5c4CCN3C2=O)cc1OC,39.6% (active)
5,O=C(Nc1ccc2ccccc2c1)Nc1ccc2snnc2c1,44.4% (active)
6,O=C(CCCN1C(=O)/C(=C/c2ccco2)SC1=S)Nc1ccccc1,50% (active)
7,O=C1NC[C@@H](c2ccccc2)OC(=O)[C@H](Cc2ccc(F)cc2)CC/C=C/C[C@H]1CC(=O)N(CCO)Cc1ccccc1,79% (active)
8,CN(Cc1ccccc1)CC(O)COc1ccc(CNCc2cc3ccccc3s2)cc1 (configuration not stated),79.3% (active)
9,COc1cc(OC)c2c(-c3cccc(-c4cccc(N)c4)c3)cc(=O)oc2c1,50.1% (active)
10,Cc1oc2c(c1C(=O)N1CCOCC1)C(=O)c1ccccc1C2=O,56.8% (active)
11,COc1cccc(CNCCc2c[nH]c3ccccc23)c1OCc1ccccc1F,42% (active)
12,NC(N)=Nc1nc(-c2ccccc2)c2cc(Cl)ccc2n1,53.4% (active)
13,CSc1nc(N(C)NC(=O)c2cccc(C)c2)c2ccccc2n1,135% (active)
14,C=CCn1c(C)cc(C2=NNC(=NCC)SC2)c1C,24.4%
15,Cc1nnnn1/C(=C\c1ccccc1)C(=O)OCC(=O)N1CC2(C)CC1CC(C)(C)C2 (configuration not stated),53.4% (active)
16,O=C(N/N=C\c1cc2c(cc1Cl)OCO2)c1ccc(Br)s1,94.6% (active)
17,O=C(Nc1ccc(C(=O)N2CCOCC2)cc1)Nc1cccc(C(F)(F)F)c1,49.8% (active)
18,CCN1C(=O)/C(=C\N2CCN(c3cccc(Cl)c3)CC2)SC1=S,72.2% (active)
19,Cc1ccc2occ(/C=N/NC(=O)c3ccccc3C)c(=O)c2c1,34.4%
